The results in this text go back to PubChem BioAssay (NCI).

“And” between values parts separate entries of the source, which are not always exact repeats. Equal entries are not always repeated. The panel holds about 83,000 compounds, 20% with a hit somewhere; the sample as a whole holds those more often.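 Each cell line was grown in a 96-well plate and treated with one concentration of compound for 48 hours. Values below 10 were considered active.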 The source made the active and inactive calls.

Some test systems named below: NCI-H23 lung; NCI-H226 lung; NCI-H322M lung; HOP-62 NSCLC; NCI-H460 lung; HOP-92 NSCLC; NCI-H522 lung; A549/ATCC NSCLC; 786-0 renal; COLO 205 colon; DU-145 prostate; K-562 leukemia; MALME-3M melanoma; MDA-MB-231 breast; RXF 393 renal; SF-268 CNS; SF-295 CNS; SF-539 CNS; UACC-257 melanoma; M14 melanoma.
Assay in all cases: NCI-60 one-dose screen, 48 h (100 = growth as untreated, 0 = no growth, -100 = all killed)
Conditions in all cases: 10 µM unless noted

Regarding `COc1ccc2nc(Cl)cc(C)c2c1`, the growth with NCI-H23 lung is 101% (inactive) and 107% (inactive); in the experiment with NCI-H226 lung, 96.5% (inactive) and 104% (inactive); in the experiment with NCI-H322M lung it was 91.3% (inactive) and 98.1% (inactive); in the experiment on HOP-62 NSCLC it was 104% (inactive) and 65% (inactive); in the experiment with NCI-H460 lung it was 100% (inactive) and 111% (inactive); in the experiment on HOP-92 NSCLC, 104% (inactive) and -11.5% (active). Moreover, the growth with NCI-H522 lung was 97.5% (inactive) and 112% (inactive); in the experiment with A549/ATCC NSCLC, 96.5% (inactive) and 109% (inactive); in the experiment with 786-0 renal, 97.2% (inactive) and 79.2% (inactive); with COLO 205 colon, 104% (inactive) and 131% (inactive); with DU-145 prostate it was 104% (inactive) and 101% (inactive); with K-562 leukemia it was 104% (inactive) and 89.5% (inactive). The growth in the experiment on MALME-3M melanoma is 97.5% (inactive) and 127% (inactive); in the experiment on MDA-MB-231 breast, 99.9% (inactive) and 102% (inactive); in the experiment on RXF 393 renal, 91.6% (inactive) and 75.9% (inactive); in the experiment with SF-268 CNS, 101% (inactive) and 116% (inactive); in the experiment with SF-295 CNS it was 92.8% (inactive) and 87.6% (inactive); with SF-539 CNS it was 96.5% (inactive) and 107% (inactive). Also, the growth is 100% (inactive) and 95.9% (inactive) in the experiment with UACC-257 melanoma; 100% (inactive) and 109% (inactive) with M14 melanoma.

With `COc1ccc(NC(=S)Nc2ccccn2)cc1`, the growth in the experiment with NCI-H23 lung was 96% (inactive); in the experiment with NCI-H226 lung, 86.2% (inactive); in the experiment on NCI-H322M lung, 97% (inactive); in the experiment with HOP-62 NSCLC, 97.9% (inactive); with NCI-H460 lung it was 100% (inactive); in the experiment on HOP-92 NSCLC, 77% (inactive). Further, the growth was 98.4% (inactive) in the experiment with NCI-H522 lung; 101% (inactive) with A549/ATCC NSCLC; 90.4% (inactive) in the experiment on 786-0 renal; 110% (inactive) in the experiment with COLO 205 colon; 93% (inactive) in the experiment with DU-145 prostate; 87.1% (inactive) in the experiment with K-562 leukemia. Also, the growth with MALME-3M melanoma was 80.6% (inactive); in the experiment with MDA-MB-231 breast it was 99% (inactive); in the experiment on RXF 393 renal it was 121% (inactive); with SF-268 CNS, 90.7% (inactive); in the experiment with SF-295 CNS it was 94.6% (inactive); with SF-539 CNS, 109% (inactive). Moreover, the growth in the experiment on UACC-257 melanoma was 104% (inactive); in the experiment on M14 melanoma, 106% (inactive).

Take `CC(=O)c1ccccc1O`: the growth in the experiment with NCI-H23 lung is 103% (inactive) and 97.7% (inactive); in the experiment with NCI-H226 lung, 102% (inactive) and 81.7% (inactive) and 104% (inactive); with NCI-H322M lung it was 98.4% (inactive) and 89.7% (inactive) and 98.2% (inactive); in the experiment on HOP-62 NSCLC, 101% (inactive) and 87.7% (inactive) and 103% (inactive); in the experiment on NCI-H460 lung, 105% (inactive) and 107% (inactive) and 103% (inactive); in the experiment with HOP-92 NSCLC, 83.7% (inactive) and 103% (inactive). Also, the growth in the experiment on NCI-H522 lung is 108% (inactive) and 88.4% (inactive) and 111% (inactive); in the experiment with A549/ATCC NSCLC it was 104% (inactive) and 81.9% (inactive) and 96.2% (inactive); with 786-0 renal, 104% (inactive) and 103% (inactive) and 101% (inactive); in the experiment on COLO 205 colon it was 131% (inactive) and 106% (inactive) and 118% (inactive); with DU-145 prostate, 112% (inactive) and 107% (inactive) and 116% (inactive); in the experiment on K-562 leukemia it was 94.9% (inactive) and 95% (inactive) and 107% (inactive). Besides, the growth with MALME-3M melanoma is 101% (inactive) and 95% (inactive) and 114% (inactive); in the experiment with MDA-MB-231 breast, 108% (inactive) and 99.3% (inactive) and 110% (inactive); in the experiment on RXF 393 renal, 101% (inactive) and 117% (inactive) and 129% (inactive); in the experiment on SF-268 CNS, 108% (inactive) and 99.6% (inactive) and 113% (inactive); with SF-295 CNS, 108% (inactive) and 101% (inactive) and 105% (inactive); in the experiment with SF-539 CNS it was 95.3% (inactive) and 103% (inactive) and 141% (inactive). Further, the growth with UACC-257 melanoma was 109% (inactive) and 89.4% (inactive) and 96.1% (inactive); in the experiment with M14 melanoma, 104% (inactive) and 98.3% (inactive) and 100% (inactive).

Consider `CCN(CC)CCC(CNc1ccnc2cc(Cl)ccc12)c1ccc(OC)cc1` (stereo not given), for which the growth in the experiment with NCI-H23 lung is 72.4% (inactive) and 66.1% (inactive); in the experiment on NCI-H226 lung, 97.2% (inactive) and 95.5% (inactive); with NCI-H322M lung, 60.4% (inactive) and 64.8% (inactive); in the experiment with HOP-62 NSCLC it was 83.4% (inactive) and 77.7% (inactive); with NCI-H460 lung, 70.1% (inactive) and 62.9% (inactive); in the experiment on HOP-92 NSCLC, 47.3% (inactive) and 59.4% (inactive). The growth with NCI-H522 lung is 25.8% (inactive) and 20.3% (inactive); with A549/ATCC NSCLC, 78.9% (inactive) and 88.3% (inactive); in the experiment with 786-0 renal, 62.1% (inactive) and 73.7% (inactive); in the experiment on COLO 205 colon, 33.3% (inactive) and -41.5% (active); in the experiment on DU-145 prostate, 84.7% (inactive) and 96.7% (inactive); with K-562 leukemia it was 6.83% (active) and 1.92% (active). The growth was -69.1% (active) and -65.7% (active) in the experiment with MALME-3M melanoma; 33.1% (inactive) and 44.1% (inactive) with MDA-MB-231 breast; 33.6% (inactive) and 38.1% (inactive) in the experiment on RXF 393 renal; 75.9% (inactive) and 76.8% (inactive) in the experiment on SF-268 CNS; 46.5% (inactive) and 1.95% (active) in the experiment with SF-295 CNS; -80.6% (active) and -66.8% (active) in the experiment on SF-539 CNS. Further, the growth with UACC-257 melanoma was -70% (active) and -74.4% (active); in the experiment with M14 melanoma, -60.3% (active) and -78.3% (active).
